In PubChem BioAssay (NCI):
Compounds without any hit were thinned out: in the full panel of roughly 83,000, 20% have a hit.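 Results are percent growth after 48 hours of single-concentration exposure. 100 means growth as in untreated cells, lower positive values show inhibition; negative values down to -100 show cell death.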 Calls of active or inactive are those of the source. Rule for the calls: active = growth percent below 10; inactive = the rest.

The compounds below were run on HL-60(TB) leukemia (assay: NCI-60 one-dose screen, 48 h (100 = growth as untreated, 0 = no growth, -100 = all killed)). Details: 10 µM unless noted.

| Compound | growth |
| --- | --- |
| c1ccc2c(c1)Oc1ccccc1C2C1c2ccccc2Oc2ccccc21 | 99.4% (inactive) |
| Cc1cc2nc(CC(=O)c3ccncc3)c(=O)[nH]c2cc1C | 89.8% (inactive) |
| O=C([O][Sn]([O]C(=O)c1ccccn1)([c]1ccccc1)[c]1ccccc1)c1ccccn1 | 68.5% (inactive) |
| O=S(=O)(c1ccccc1)n1ccc(-c2ccc3c(c2)CCO3)n1 | 109% (inactive) |
| O=C(COc1cccc(/C=C2\CSc3ccccc3C2=O)c1)Nc1nccs1 | -76.3% (active) |
| CN(C)CCNC(=O)c1cccn2c(=O)c3cc4ccccc4cc3nc12 | -38.5% (active) |
| Cc1ccc(NC(=O)N[C@@H](Cc2cc(F)cc(F)c2)C(=O)N[C@@H]2C(=O)N3CCC[C@H]3C(=O)N3CCCC[C@H]3C(=O)N[C@@H](C)C(=O)N3C[C@H](C)C[C@H]3C(=O)O[C@H]2C)cc1 | 11.6% (inactive) |
| COc1ccc(/C=C2\Oc3cc(C)c(Cl)cc3C2=O)cc1OC | 100% (inactive) |
| Oc1[nH]c2ccccc2c1/C=c1/ccc2c(c1)N=C(c1ccc(C(F)(F)F)cc1)N=2 | 74.3% (inactive) |
| COc1cc(/C=C2\CN(S(=O)(=O)c3ccc(C)cc3)C/C(=C\c3cc(CN4CCOCC4)c(O)c(OC)c3)C2=O)cc(CN2CCOCC2)c1O | -15.5% (active) |
| COc1ccc(CNCCN2C(=O)c3ccc4c5c(ccc(c35)C2=O)C(=O)N(CCNCc2ccc(OC)c(OC)c2OC)C4=O)c(OC)c1OC | -43.2% (active) |
| NS(=O)(=O)c1ccc(-n2nc(-c3ccc(Cl)cc3)c3ccccc3c2=O)cc1 | 95.2% (inactive) |
| Cn1cc(-c2nonc2-c2cn(C)c3ccc(F)cc23)c2cc(F)ccc21 | 17.3% (inactive) |
| CCOC(=O)c1c(C)nc2ccccc2c1/C=C/c1cccs1 | 87.3% (inactive) |
| CCOC(=O)c1cc(C)n(-c2ccc(C(=O)O)cc2)c1C | 86.2% (inactive) |
| COc1ccc(-c2nn(-c3ccccc3)cc2/C=C/C(=O)OCc2cn(-c3ccc(F)c(Cl)c3)nn2)cc1 | 83.3% (inactive) |
| C=CCN1C(=O)/C(=C\c2ccc3c(c2)CCC3)SC1=S | 79% (inactive) |
| O=C1C=CC2(O)OC/C(=C\c3ccccc3)C(O)=C2C1=O (stereo not given) | 4.63% (active) |
| CCCCCCCCCCCCCCCCCC[n+]1ccc2c(C)c3c(c(C)c2c1)c1cc(O)ccc1n3CC | 30.2% (inactive) |
| O=C1C=CC(=O)N1C1CCCCCCCCCCC1 | -9.95% (active) |

| Compound | growth |
| --- | --- |
| O=C(Nc1ccc(Cl)cc1F)c1cc(Br)ccc1O | -39.8% (active) |
| COc1ccc(-c2cc(-c3ccc(Nc4nc(Nc5ccc(Cl)cc5)nc(Nc5ccc(Cl)cc5)n4)cc3)nc(N)c2C#N)cc1 | 28.3% (inactive) |
| CCCCCS(=O)(=O)Nc1ccc(C(=O)O)cc1 | 101% (inactive) |
| NC(=O)Nc1ccc2ncnc(Nc3ccc(Cl)cc3)c2c1 | 99.9% (inactive) |
| O=C1c2c(c3c4cccnc4[nH]c3c3ccc4ccccc4c23)C(=O)N1O | 5.07% (active) |
| Cn1ccnc1C(=O)/C=C/c1ccc(CC(=O)Nc2ccccc2)cc1 | -27.2% (active) |
| COc1cc2ccc(C(C)=O)cc2cc1OC | 133% (inactive) |
| Cc1cc(N/N=C/c2nc(-c3ccccc3)oc2C)c2cc(Br)ccc2n1 | 80% (inactive) |
| C=C1CC[C@@H]2[C@](C)(COC(C)=O)[C@H](OC(C)=O)CC[C@@]2(C)[C@@H]1CC(Nc1ccc(S(=O)(=O)Nc2nccc(C)n2)cc1)C1=CCOC1=O (stereo not given in full) | -17.3% (active) |
| CCn1c2ccc(O)cc2c2c(C)c3c[n+](C(C)C)ccc3c(C)c21 | 70.3% (inactive) |
| C=CCOC(=O)C(=O)OCC=C | 68.7% (inactive) |
| C=C1C(=O)O[C@H]2[C@H]1CC/C(CNC(=O)c1cccc3ccccc13)=C\CC[C@@]1(C)O[C@@H]21 | -23.9% (active) |
| Cn1cc(-c2nc(-c3c[nH]c4ncccc34)cs2)c2cc(Br)ccc21 | 79.1% (inactive) |
| CCOC(=O)c1c(C)nc2c(c1N)/C(=C/c1cccs1)C(=O)N2Cc1ccccc1 | 60.4% (inactive) |
| [N-]=[N+]=NCC1OC(n2cnc3c(NC(=O)Nc4ccccc4)ncnc32)C2OC(=O)CC12 (stereo not given) | 87.3% (inactive) |
| O=C(Nc1ccc(F)c(Cl)c1)c1n[nH]c(=O)c2ccccc12 | 86.2% (inactive) |
| CCOC(=O)Cn1c(-c2nonc2NC(=O)c2ccccc2F)nc2ccccc21 | 35.1% (inactive) |
| COc1cc(OC)c(C(=O)/C=C/c2cccc(C#N)c2)c(OC)c1 | -8.6% (active) |
| COc1cc(/C=N/N(C)C)ccc1O | 86.5% (inactive) |
| CN(CC(=O)N(Cc1ccc(C2CCCCC2)cc1)c1ccc(C(=O)O)cc1)S(=O)(=O)c1c(F)c(F)c(F)c(F)c1F | -28.6% (active) |
